From PubChem BioAssay AID488966 (Southern Research Specialized Biocontainment Screening …, 2010)
“And” between values parts separate entries of the source, which are not always exact repeats. Equal values may be shown once. Screen size: about 340,000 compounds; about 55 (0.02%) were called active.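 How the source made its calls: active means phage lysis inhibition, versus mean bacterial control, above a set limit; inconclusive means no clear call, values can overlap the other calls; inactive means the rest.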 A selection follows. Entries with a potency or affinity are not part of this list.

Test: protection from phage-mediated lysis, alamar blue read-out – E. coli UTI89, K1F phage, bacterial capsule biogenesis inhibitors (AID 488966);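 further: capsule biogenesis inhibitors block K1F phage lysis so surviving cells raise fluorescence; higher fluorescence means more inhibition of phage lysis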
Settings: 2 h; inhibition: at 100 µM, hits give high values unless noted; series mostly up to 300 µM; inhibition of phage lysis: at the top concentration

inhibition, inactive:
CC(C)OCCCNC(=O)c1cc(-c2cccs2)nc2ccccc12 0.22%
CC1(C(=O)O)CCC(C(=O)Nc2ccccc2)C1(C)C (configuration not stated) 0.32%
CC(=O)c1ccccc1OCCCOc1cccc2cccnc12 0.48%
O=C(Nc1ccc(F)cc1)c1ccc2ncsc2c1 0.29%
O=C(O)c1cc(-c2ccccc2)nn1CC1CC(c2cccnc2)=NO1 (configuration not stated) 1.3%
O=C(NCc1ccccc1)C1CCCN(S(=O)(=O)c2ccc(Br)cc2)C1 (configuration not stated) 1.64% [at 50 µM, hits give high values]
CC(C)(C)c1ccc(OCC(O)CN(CCO)CC(O)Cn2ccc3ccccc32)cc1 (configuration not stated) 0.2%
CC1(c2ccccc2)NC(=O)N(NC(=O)CSc2n[nH]c(N)n2)C1=O (configuration not stated) 0.72%
COc1ccc(S(=O)(=O)N2CCN(c3ccccc3OC)CC2)cc1 0.03%
Cc1ccc(C)c(NC(=O)COC(=O)CCc2ccc(S(=O)(=O)N3CCOCC3)cc2)c1 -0.17%
CC(=O)Nc1cccc(-c2nnc(SCC(=O)N3CCCCC3)n2C)c1 0.94%
Cc1ccc(NC(=O)CCC(=O)NNC(=O)COc2cccc3ccccc23)c(C)c1 -0.27%
Cc1cc(C)c(NC(=O)COc2nncc3ccccc23)c(C)c1 -1.44%
CC(C)NC(=O)COc1cccc2ccccc12 1.21%
COc1ccccc1OCC(O)CN1CCN(CC(=O)Nc2c(C)cccc2C)CC1 (configuration not stated) 3.11% and 2.01%
CC(CCc1ccccc1)NC(=O)CN1CCOc2ccccc21 (configuration not stated) 0.85%
CSc1ccc(CN(C)CC(=O)Nc2ccc(NC(C)=O)cc2)cc1 -0.1%
CCN(CC)CCCNc1nc(-c2ccccc2)nc2ccccc12 0.145% [at 50 µM, hits give high values]
COc1ccc(-c2nc(NCCCN(C)C)c3ccccc3n2)cc1 5.55%
O=C(O)CCCC(=O)Nc1cccc(C(=O)Nc2ccccc2C(=O)O)c1 1.41%
O=C1c2ccccc2C(=O)c2c(Nc3ccc(CCO)cc3)ccc(O)c21 -1.03% [at 50 µM, hits give high values]
Cc1cccc(CSC(=N)N)c1 7.29%
N=C(N)SCCc1cnc[nH]1 1.68%
c1ccc(C(c2nnnn2C2CCCCC2)N2CCc3ccccc3C2)nc1 (configuration not stated) 6.52%
CCOC(=O)C1(Cc2ccc(Cl)cc2)CCN(C(C)Cc2ccc(O)c(OC)c2)CC1 (configuration not stated) 0.5%
Cc1nn(CC(=O)Nc2ccc(N3CCOCC3)cc2)c(C)c1Br -0.525% [at 50 µM, hits give high values]
Cc1ccc(N2C(=O)C3C4CCC(O4)C3C2=O)c(OC(F)F)c1 (configuration not stated) 2% [at 50 µM, hits give high values]
CSc1nnc(-c2cccn(Cc3cccc(Cl)c3)c2=O)o1 0.19%
CCN(CC)c1ccc(NC(=O)c2ccc3c(c2)OCO3)cc1 2.01%
COc1ccc(C(CNC(=O)c2cncc(Br)c2)N(C)C)cc1 (configuration not stated) -0.11%
CCOc1ccc(S(=O)(=O)NCc2cccnc2)cc1C 0.14%
C=CCN1C(=O)CN=C1Nc1cc(C)cc(C)c1 -1.02%
Cc1cccc(NC(=O)Nc2ccncc2)c1 3.48%
CCn1ncc(C2=NOC(C(=O)Nc3cccc(C(C)=O)c3)C2)c1C (configuration not stated) 4.79%
COc1ccccc1C(=O)NCCC(=O)NC1CCCCCC1 0.81% [at 50 µM, hits give high values]
Cc1ccc(NC(=O)CN(C)C(=O)COc2ncnc3ccc(Br)cc23)cc1 0.5% [at 50 µM, hits give high values]
Cc1cccc(NC(=O)/C(C#N)=C/c2ccc(Cl)cc2)n1 0%
Cc1ccc(CC(NC(=O)c2ccccc2)C(=O)NC(CC(C)C)C(=O)O)cc1 (configuration not stated) 0.84%
COc1cc(C2C(C#N)=C(N)Oc3n[nH]c(-c4ccncc4)c32)cc(OC)c1OC (configuration not stated) 1.19%
Cc1cc(N(C)/N=C/c2ccccc2O)nc(-c2ccccc2O)n1 -1.22%
O=C(NCc1ccccc1Cl)c1cc([N+](=O)[O-])ccc1Cl 0.11%
Clc1ccc(-n2nnnc2-c2cnc3ccc(Cl)cc3c2-c2ccccc2)cc1 0.85%
COC(=O)c1sccc1NC(=O)Nc1cccc(Cl)c1Cl 0.2%
COc1ccc(NC(=O)CN2C(=O)/C(=C3\SC(=S)N(CCC(=O)O)C3=O)c3ccccc32)cc1 1.3% [at 50 µM, hits give high values]
COc1ccc(C[C@@H]2CN3C(=NC[C@@H]3Cc3ccc(O)cc3)N2C[C@H](C)NC(=O)CCC2CCCCC2)cc1 0.18%
COc1ccc(CNC(=O)CN2C(=O)CSc3ccc(S(=O)(=O)N4CCCCC4)cc32)cc1 0.13%
Cc1cc(C)n(CC(=O)NCc2ccccc2)c(=O)c1C#N 0.26%
CC(=O)Nc1ccc(Nc2ccc(S(=O)(=O)C(F)(F)F)cc2[N+](=O)[O-])cc1 -2.27%
COc1ccc(NS(=O)(=O)c2cccc(C(=O)NCCCN3CCOCC3)c2)cc1 1% [at 50 µM, hits give high values]
CCCCS(=O)CC(COC)OC(=O)c1ccccc1 (configuration not stated) 0.21%
COc1ccc(C(C)(C)C)cc1S(=O)(=O)N1CCN(C)CC1 0.43%
Cc1cc(C)c2c3c(oc2n1)C(=O)N(c1cccc(Cl)c1)CC(=O)N3 0.63%
Clc1ccc(-c2ccc(/C=N/Nc3nncc(-c4ccccc4)n3)o2)cc1 0.65%
O=C1CCc2cc(NS(=O)(=O)c3ccc(Cl)cc3)cc3c2N1CC3 -0.37% [at 50 µM, hits give high values]

Inhibition of phage lysis, inactive:
COc1ccc(NC(=O)C2CCC(C)(C(=O)O)C2(C)C)cc1 (configuration not stated) 15.6%
O=C(Nc1ccc(Br)cc1)c1ccc2ncsc2c1 8.42%
O=C1c2cccc(NCCCNCCO)c2C(=O)c2cccc(NCCCNCCO)c21 13.4%
